Results on five compounds are retold here after PubChem BioAssay.

Records with an inconclusive call do not appear. Active and inactive are the calls of the source.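 The calls were made as follows, unless noted: active = cell viability at or below a set limit in both duplicate runs, the limit being the all-compound median minus 4 SD (cut at about 23% in these data, passing the limit was not always enough); inconclusive = no clear call, values can overlap the other calls; inactive = the rest.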

A word on the viability: it is a read-out of living cells in per cent, often relative to untreated cells. By inhibition is commonly meant the drop in the measured response relative to a control, in per cent.

The nature of test [1]: Her2 expression decrease, cell viability multiplex – SKBR3 breast tumor cells, AlphaScreen, ATP viability, primary screen (AID 461;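 active = Her2 level under about 52% in both replicate screens, with viability over 70% of control, limit read from the data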;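 as to Her2 level: lower value means less Her2 protein in the cells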;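 as to viability: percent of carrier control wells set as 100% viability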). As to conditions: SKBR3 Her2 protein level, 18-24 h, measured here: SKBR3 viability, ATP luminescence, at 10 µM.
Test [2] deals with Receptor tyrosine-protein kinase erbB-2 (Homo sapiens) (UniProt P04626). Described as above. As to conditions: 18-24 h, at 10 µM, stronger effect = lower value.
Sequence of Receptor tyrosine-protein kinase erbB-2 (Homo sapiens) (P04626 whole entry, looked up): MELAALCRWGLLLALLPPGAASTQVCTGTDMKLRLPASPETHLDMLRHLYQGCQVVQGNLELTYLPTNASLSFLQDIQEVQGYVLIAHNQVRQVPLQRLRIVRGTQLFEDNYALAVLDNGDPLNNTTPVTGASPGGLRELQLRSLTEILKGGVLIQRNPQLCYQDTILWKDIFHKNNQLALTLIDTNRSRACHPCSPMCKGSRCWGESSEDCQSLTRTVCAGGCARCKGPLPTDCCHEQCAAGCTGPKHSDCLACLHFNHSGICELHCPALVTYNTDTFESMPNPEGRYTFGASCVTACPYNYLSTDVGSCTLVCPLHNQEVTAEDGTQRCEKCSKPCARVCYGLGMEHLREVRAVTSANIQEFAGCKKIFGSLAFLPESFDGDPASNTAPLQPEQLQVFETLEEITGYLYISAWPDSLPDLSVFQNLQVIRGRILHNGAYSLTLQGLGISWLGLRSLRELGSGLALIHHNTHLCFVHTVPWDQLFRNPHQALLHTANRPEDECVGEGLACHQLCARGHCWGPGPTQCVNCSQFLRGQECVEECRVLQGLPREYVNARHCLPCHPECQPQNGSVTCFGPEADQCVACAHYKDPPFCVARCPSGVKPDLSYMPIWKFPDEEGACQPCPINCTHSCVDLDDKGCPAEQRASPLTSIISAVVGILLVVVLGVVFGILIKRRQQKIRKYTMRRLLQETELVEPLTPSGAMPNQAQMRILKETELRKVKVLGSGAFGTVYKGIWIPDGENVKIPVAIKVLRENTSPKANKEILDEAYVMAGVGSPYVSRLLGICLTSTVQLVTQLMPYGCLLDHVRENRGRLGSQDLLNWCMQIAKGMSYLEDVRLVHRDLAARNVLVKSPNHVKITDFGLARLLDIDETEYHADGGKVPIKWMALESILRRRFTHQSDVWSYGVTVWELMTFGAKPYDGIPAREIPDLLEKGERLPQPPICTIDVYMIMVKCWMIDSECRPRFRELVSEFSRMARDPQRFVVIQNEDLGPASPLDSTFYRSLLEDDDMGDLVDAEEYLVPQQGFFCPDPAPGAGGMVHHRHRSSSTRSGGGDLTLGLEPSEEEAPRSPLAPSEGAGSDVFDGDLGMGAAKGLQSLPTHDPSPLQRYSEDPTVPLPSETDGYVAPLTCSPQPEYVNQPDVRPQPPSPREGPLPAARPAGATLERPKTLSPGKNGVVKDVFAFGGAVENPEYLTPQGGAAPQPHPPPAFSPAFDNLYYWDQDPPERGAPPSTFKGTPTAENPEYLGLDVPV
Test [3] in a line: reduced viability of SK-BR-3 breast cancer cells – cell-based, 24 h, human, pilot screen (AID 572;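 active = viability at or below 10% of carrier control in both of two separate runs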;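 also: compound exposure lasted between 18 and 24 h rather than exactly 24 h; 100% = carrier-treated control wells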). As to conditions: SK-BR-3 viability, CellTiter-Glo luminescence, at 10 µM, stronger effect = lower value. (In general: ATP-based viability assays read luminescence as a measure of living cells.)
Test [4] can be described thus: HUVEC growth inhibition – cell-based, human, primary screen (AID 575;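 active = viability at or below 30% in both replicate assays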;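 also: 100% = median of untreated cell wells with 0.1% DMSO on each plate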). As to conditions: HUVEC proliferation, CellTiter-Glo luminescence, 72 h; at 10 µM; stronger effect = lower value.
The nature of test [5]: H69AR cell proliferation blockers – human, duplicate replicates, primary screen (AID 580;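 active = viability at or under a set limit in both replicates, limit being median viability minus 3 SD, cut at about 48% in these data, passing the limit was not always enough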;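 also: 100% = mean luminescence of untreated wells and 0% = no signal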). As to conditions: H69AR lung tumor cells viability, ATP luminescence, 72 h; at 10 µM; stronger effect = lower value.
Test [6] is described as follows: MRP1 drug-resistance reversers in H69AR cells – cell-based, doxorubicin co-treatment, pilot screen (AID 601;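 active = viability loss from added drug above about 55%, and viability with drug at most 40%, in both replicates, limit read from the data, passing the limit was not always enough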). As to conditions: CellTiter-Glo, 72 h, at 10 µM; for differential viability (reversal): stronger effect = higher value.
The nature of test [7]: yeast transport mutant growth inhibition pilot in 384-well plates, post-Golgi transport modulator project (AID 636; in the data active = inhibition above about 31%). As to conditions: absorbance 615 nm, about 18 h, stronger effect = higher value.
Test [8] in a line: growth suppression of yeast trafficking mutant, preliminary HTS, modulators of trafficking downstream of Golgi apparatus project, 1536-format plate, OD 615 nm (AID 637; in the data active = inhibition above about 30%). To be noted: yeast transport mutant growth, absorbance 615 nm, 18 h; stronger effect = higher value.
The nature of test [9]: S. cerevisiae growth inhibition in permissive medium (OD615), pilot counter-assay for S. cerevisiae lifespan shortening project, permissive growth control (AID 705;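 active = growth inhibition above 25% in both replicates, a cutoff set 3 SD above the mean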). As to conditions: OD615, 24 h, at 10 µM, stronger effect = higher value.
Test [10] in a line: S. cerevisiae growth inhibition in restrictive medium, OD615, pilot screen, restrictive growth control, yeast lifespan reduction project (AID 706;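 active = growth inhibition above a set limit, 3 SD over mean compound inhibition, in both replicates, cut at about 43% in these data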;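 also: modified DeaD lifespan yeast strain shifted to restrictive glucose medium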). To be noted: OD615, 48 h, at 10 µM, stronger effect = higher value.
Test [11] in a line: doxorubicin toxicity protection in MRP-1 cells – H69AR cells, CellTiter-Glo, duplicate, MRP-1 activator project, pilot screen (AID 807;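 active = viability increase at or above a cutoff of the median across tested compounds plus 3 SD, cut at about 8.5% in these data, passing the limit was not always enough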;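 also: compound pretreatment 18-22 h then 72 h combined with doxorubicin; 0% = doxorubicin alone and 100% = vehicle without doxorubicin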). To be noted: H69AR viability with doxorubicin, CellTiter-Glo luminescence; at 10 µM; stronger effect = higher value.
Test [12] can be described thus: viability of HCT116 without oncogenic beta-catenin – human colon tumor cells, pilot screen (AID 823).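 Also: 0% = wells killed by 20 µM Hyamine and 100% = untreated DMSO cell wells.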 As to conditions: HCT116 beta-catenin knockout viability, CellTiter-Glo, 60 h; at 10 µM; stronger effect = lower value.
A short description of test [13]: viability of PTEN-null HCT116 cells – cell-based, HCT116 clonal line, CellTiter-Glo, pilot screen (AID 824;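 active = viability at or below 27.92% in each of two runs, the all-compound median minus 4 SD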;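 also: 0% = 20 µM Hyamine control and 100% = vehicle cell control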). To be noted: HCT116 PTEN-deleted viability, 60 h, at 10 µM, stronger effect = lower value.
A short description of test [14]: RAM pathway blockade in budding yeast – dse1pr::URA3 reporter, 5-FOA selection, pilot screen (AID 869;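 active = inhibition over a set limit, the all-compound mean plus 3 SD, in both replicate runs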;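 also: 0% = DMSO wells with no growth and 100% = 10 µM 1-NA-PP1 with full growth; RAM network block rescues cells from 5-FOA so hits raise OD615 growth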). To be noted: S. cerevisiae dse1pr::URA3 5-FOA growth, OD615, 2 d; at 10 µM; stronger effect = higher value; strain carries analog-sensitive mutant Cbk1 kinase.
The nature of test [15]: RAM signaling pathway blockade in yeast – S. cerevisiae, Pdr1DBD-CYC8 efflux-inhibited sensitized strain, primary screen (AID 1298;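 active = RAM network inhibition above 8.4% in each of two replicates, 3 SD over the compound average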;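 also: 0% = DMSO untreated cells without growth and 100% = 10 µM 1-NA-PP1 full growth; higher means more yeast growth rescued from 5-FOA killing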). As to conditions: S. cerevisiae cbk1-as DSE1-URA3 strain, 5-FOA growth OD615, 2 d; at 50 µM; stronger effect = higher value.
[16] abbreviates: H69AR cells + 2 uM doxorubicin, measured here: viability with 2 uM doxorubicin, stronger effect = lower value.
[17] abbreviates: H69AR cells, compound alone cytotoxicity.

Consider `COc1ccc(S(=O)(=O)NCc2ccc3c(c2)OCO3)cc1C(=O)O`, for which the viability was 96.5% in test [1]; 96.5% (inactive) in test [3]; 109% (inactive) in test [4]; 90.1% (inactive) in [5]; 93.4% in test [6] (setting [16]); 90.1% in test [6] (setting [17]). The values for the viability in [12] and in [13] were 96.9% (inactive) and 95.4% (inactive), respectively. Besides, the Her2 level in test [2] was 84.5% (inactive). For the same compound, in test [6] (H69AR cells + 2 uM doxorubicin), the differential viability (reversal) was -3.31% (inactive). Also, the figures for the inhibition in test [7], in test [8] and in test [14] were -4.36% (inactive), -0.33% (inactive) and 1.89% (inactive), respectively. In addition, the growth inhibition is -4.53% (inactive) in test [9] and -6.08% (inactive) in [10]. Moreover, the viability increase in [11] is -0.34% (inactive). The RAM network inhibition in test [15] was 5.84% (inactive).
Regarding `CCOC(=O)N1CCN(Cc2nc3c(c(=O)n(C)c(=O)n3C)n2Cc2ccccc2)CC1`, the viability in test [1] is 104%; in test [3], 104% (inactive); in [4], 96.3% (inactive); in test [5] it was 89.1% (inactive); in [6] (setting [16]) it was 78.7%; in [6] (setting [17]), 89.1%. The viability in test [12] is 97.3% (inactive); in test [13], 98% (inactive). Moreover, the Her2 level in [2] was 106% (inactive). Further, the differential viability (reversal) in test [6] (H69AR cells + 2 uM doxorubicin) is 10.5% (inactive). Further, the inhibition in test [7] was -2.13% (inactive); in test [8], 2.62% (inactive); in test [14] it was 0.61% (inactive). Also, the growth inhibition in [9] is -8.18% (inactive); in test [10], -4.35% (inactive). Moreover, the viability increase in [11] was -4.1% (inactive). Moreover, the RAM network inhibition in test [15] is 4.53% (inactive).
On to `S=c1[nH]nc(-c2ccccc2)n1C1C=CCCC1` (stereo not given), for which the viability in test [1] is 95.5%; in test [3] it was 95.5% (inactive); in test [4], 97.4% (inactive); in test [5], 85% (inactive); in test [6] (setting [16]), 84.4%; in test [6] (setting [17]) it was 85%. Besides, the viability was 102% (inactive) in test [12] and 101% (inactive) in [13]. Besides, the Her2 level in test [2] is 104% (inactive). For the same compound, in test [6] (H69AR cells + 2 uM doxorubicin), the differential viability (reversal) was 0.65% (inactive). The inhibition in test [7] was 1.56% (inactive); in [8], -6.33% (inactive); in [14], 1.67% (inactive). The growth inhibition in test [9] was 2.92% (inactive); in [10] it was -1.09% (inactive). For the same compound, in test [11], the viability increase was -1.61% (inactive). In addition, the RAM network inhibition in [15] is 2.63% (inactive).
As to `CCOC(=O)Cn1ncc(-c2ccccc2)c1N`, the viability in test [1] was 101%; in test [3], 101% (inactive); in test [4], 102% (inactive); in test [5], 93% (inactive); in [6] (setting [16]), 86%; in test [6] (setting [17]) it was 93%. Further, the figures for the viability in test [12] and in test [13] were 100% (inactive) and 94.5% (inactive), respectively. In addition, in test [2], the Her2 level was 72% (inactive). Moreover, the differential viability (reversal) in test [6] (H69AR cells + 2 uM doxorubicin) is 7.02% (inactive). The results for the inhibition in test [7], in [8] and in test [14] were -7.95% (inactive), -1.43% (inactive) and 1.83% (inactive), respectively. In addition, the growth inhibition was 2.3% (inactive) in test [9] and -2.13% (inactive) in [10]. In addition, the viability increase in test [11] was 0.83% (inactive). For the same compound, in test [15], the RAM network inhibition is 2.21% (inactive).
With `C=C(C)c1cccc(C(C)(C)NC(=O)NCC2CCCO2)c1` (stereo not given), the viability in [1] is 94%; in [3] it was 94% (inactive); in test [4] it was 79.9% (inactive); in test [5], 93.7% (inactive); in test [6] (setting [16]) it was 86.5%; in test [6] (setting [17]), 93.7%. Also, the viability is 94.7% (inactive) in test [12] and 96.2% (inactive) in test [13]. The Her2 level in [2] was 98% (inactive). Moreover, the differential viability (reversal) in [6] (H69AR cells + 2 uM doxorubicin) was 7.16% (inactive). Moreover, the inhibition in [7] was 0.77% (inactive); in test [8], -8.5% (inactive); in test [14], 1.77% (inactive). Further, the growth inhibition in test [9] is -6.62% (inactive); in test [10] it was -9.92% (inactive). Also, the viability increase in test [11] was -0.54% (inactive). Also, the RAM network inhibition in [15] is 1.07% (inactive).
